# Results reported in PubChem BioAssay (NCATS).
# Records with an inconclusive call do not appear. Unmarked numbers belong to inactive results. The source made the active and inactive calls. Calls follow the shape of the dose curve; as a rule, active = well fitted cell-killing curve with a large enough effect; inconclusive = small, poorly fitted or top-dose-only effect, or effect the other way; inactive = no such curve, though single readings can be large or run the other way.
# Experiment: Viability qHTS for spleen associated tyrosine kinase inhibitor (SYKi) drug resistant MV4-11 cells (AID 1963824); also: nearly all actives have a fitted effect of over 35% in size
# Conditions: SYKi-resistant MV4-11 viability, CellTiter-Glo, 72 h; series mostly up to 45 µM
# Outline: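 SYK inhibitor-resistant MV4-11 AML cells, 500 per well, added to predispensed compounds and incubated 72 hr at 37 C, 5% CO2. Viability measured by CellTiter-Glo luminescence after 10 min at room temperature.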
# Potency is read from the fitted curve at half-maximal effect.
Compound,Potency,"viability, % of control"
COc1cc(/C=C/C(=O)O[C@H]2[C@H](O)[C@@H](CO)O[C@@]2(CO)O[C@H]2O[C@H](COC(=O)c3ccc(O)cc3)[C@@H](O)[C@H](O)[C@H]2O)cc(OC)c1OC,inactive,
N#CC(=C(/N)Sc1ccccc1N)/C(C#N)=C(/N)Sc1ccccc1N,7.31 µM (active),
CC1CC2OCC3(O)CCC(O)C(C14CC(c1ccoc1)OC4=O)C23CO (centres undefined),inactive,
CCCCC(=O)O[C@]1(C(=O)CO)CC[C@H]2[C@@H]3CCC4=CC(=O)CC[C@]4(C)[C@H]3[C@@H](O)C[C@@]21C,inactive,
COC1OC(=O)C2=C1C1(C)CCCC(C)(C)C1CC2O (centres undefined),inactive,
CCC1C(=O)N(C)c2cnc(Nc3ccc(C(=O)NC4CCC(N5CCN(CC6CC6)CC5)CC4)cc3OC)nc2N1C(C)C (centres undefined),0.0116 µM (active),
COC(=O)c1ccc(O[C@@H]2O[C@H](CO)[C@@H](O)[C@H](O)[C@H]2O)c(OC)c1,inactive,
COC1C2=C(COC2=O)C2(C)CCCC(C)(CO)C2C1OC(=O)c1ccccc1 (centres undefined),inactive,
CCCSc1nc(NC2CC2c2ccc(F)c(F)c2)c2nnn(C3CC(OCCO)C(O)C3O)c2n1 (centres undefined),20.6 µM (active),
C[C@@H]1CCC2C(C)(C)[C@H](O)CC[C@]2(C)[C@@]12Cc1c(O)cc3c(c1O2)CNC3=O (some centres undefined),inactive,
Cc1ccc2[nH]c(=O)c(C3=NN(C(=O)CCC(=O)O)C(c4ccc(Br)cc4)C3)c(-c3ccccc3)c2c1 (centres undefined),23.1 µM (active),
Cc1ccn(-c2cc(Cl)ccc2[C@@H](Oc2cc(-c3ccc(C[C@H](N)C(=O)O)cc3)nc(N)n2)C(F)(F)F)n1,20.6 µM (active),
COc1c2c(c(C)c3c1C(=O)OC3)OC1(C)CC(O)C34OC(OC)(OC3(C)C)C(O)CC4(C)C1C2 (centres undefined),inactive,
CC1OC(OC2C(CO)OC(OCC3OC(OC(=O)C45CCC(C)(C)CC4C4=CCC6C7(C)CCC(OC8OC(CO)C(O)C(OC9OC(CO)C(O)C(O)C9O)C8O)C(C)(C)C7CCC6(C)C4(C)CC5)C(O)C(O)C3O)C(O)C2O)C(O)C(O)C1OC1OC(CO)C(O)C(O)C1O (centres undefined),,88.5% [at 9.25 µM]
CCCCCCCCCCCCCCCCOP(=O)([O-])OCC[N+](C)(C)C,21.1 µM (active),
CC(C)n1nc(Cc2cccc3ccccc23)c2c(N)ncnc21,8.2 µM (active),
COc1nnc2ccc(N3CCC(c4ccc(OCCN5CCN(C)C(=O)[C@H]5C)cc4)CC3)nn12,0.0372 µM (active),
CC(C)=CCC(O)/C(C)=C/CO[C@@H]1O[C@H](CO)[C@@H](O)[C@H](O)[C@H]1O (some centres undefined),inactive,
CCC(C)C(=O)O[C@H]1[C@H](O)[C@@]2(COC(C)=O)C(CC1(C)C)C1=CCC3[C@@]4(C)CC[C@H](O[C@@H]5O[C@H](C(=O)O)[C@@H](O)[C@H](O)[C@H]5O)[C@@](C)(CO)C4CC[C@@]3(C)[C@]1(C)C[C@@H]2O (some centres undefined),3.48 µM (active),
CC(C)C[C@@H]1NC(=O)[C@@H]2C[C@@]34C[C@@H]5[C@@]6(C)CCCC(C)(C)C6CC[C@@]5(C)N(c5ccccc53)[C@H]4N2C1=O (some centres undefined),0.448 µM (active),
CC(=O)O[C@@H]1C=C2[C@H](CC[C@@]3(C)[C@@]2(O)CC[C@H]2Cc4c([nH]c5ccccc45)[C@@]23C)O[C@@H]1C(C)(C)O,8.93 µM (active),
COc1cc2ncnc(Nc3ccc(F)c(Cl)c3)c2cc1O,9.2 µM (active),
C[C@@]1(O)[C@H](O)[C@@H](CO)O[C@H]1n1ccc(N)nc1=O,13 µM (active),
CC(C)=CCC(O)[C@](C)(O)C1[C@H](O)C[C@@]2(C)C3CC=C4C(C[C@H](O)[C@@H](O[C@@H]5O[C@H](CO)[C@@H](O)[C@H](O)[C@H]5O)C4(C)C)[C@]3(C)C(=O)C[C@]12C (some centres undefined),inactive,
COc1cccc(-c2ccc([C@@H](Oc3cc(-c4ccc(C[C@H](N)C(=O)O)cc4)nc(N)n3)C(F)(F)F)cc2)c1,20.6 µM (active),
C=C1C(=O)O[C@@H]2/C=C(\CO)CC/C=C(/C=O)C[C@H](O)[C@@H]12,3.26 µM (active),
Cn1cnc(-c2nccc3c(=O)[nH]c(OCCCC(F)(F)F)nc23)c1,9.2 µM (active),
CC(C)=C/C=C\[C@H](C)[C@H]1CC[C@]2(C)C[C@@H]3C(C)=CC(=O)C3/C(CO)=C\C[C@@H]12 (some centres undefined),14.3 µM (active),
CC(=O)N1c2ccc(-c3ccc(C(=O)O)cc3)cc2C(Nc2ccc(Cl)cc2)CC1C (centres undefined),0.0461 µM (active),
